{"source": "the antibiotic and cytotoxicity screens of Wong et al. (2023)", "note": "Among all 39,000 compounds or so, about 3,300 (8.5%) were called active. The sample holds actives, similar compounds and a random draw of the others, so the mix is not that of the screen."}
{"tested_on": "HepG2", "test": "cytotoxicity call (relative viability < 0.9)", "details": "10 µM"}
{"smiles": "Cc1cc(SCc2ccc(F)cc2)c(C)cc1Cl", "cytotoxicity call": "inactive"}
{"smiles": "C[C@@H]1CN([C@H](C)CO)C(=O)Cc2cc(NS(=O)(=O)c3ccc(F)cc3)ccc2O[C@H]1CN(C)S(=O)(=O)c1ccccc1", "cytotoxicity call": "inactive"}
{"smiles": "C[C@H]1CCCCO[C@H](CN(C)S(=O)(=O)c2ccc(F)cc2)[C@@H](C)CN([C@@H](C)CO)C(=O)c2cc(NC(=O)Cc3ccccc3)ccc2O1", "cytotoxicity call": "inactive"}
{"smiles": "O=c1[nH]cnc2nc[nH]c12", "cytotoxicity call": "inactive"}
{"smiles": "CC(C)=CCCC(C)=CCCC(C)=CCO", "note": "[trans,trans-FARNESOL ]", "cytotoxicity call": "inactive"}
{"smiles": "COc1cccc(C(=O)Nc2ccc3c(c2)C(=O)N(C)[C@H]2CC[C@@H](CC(=O)NCCCN4CCOCC4)O[C@@H]2CO3)c1", "cytotoxicity call": "inactive"}
{"smiles": "O=C(C[C@H]1CC=CC[C@H](NC(=O)OCC2c3ccccc3-c3ccccc32)C(=O)OCCNC1=O)NCCO", "cytotoxicity call": "inactive"}
{"smiles": "C[C@H](CO)N1C[C@H](C)[C@@H](CN(C)Cc2ccccc2)Oc2ccc(NS(=O)(=O)c3cn(C)cn3)cc2C1=O", "cytotoxicity call": "inactive"}
{"smiles": "C[C@H]1CN([C@@H](C)CO)C(=O)Cc2cc(NC(=O)Nc3ccc(C(F)(F)F)cc3)ccc2O[C@@H]1CN(C)S(=O)(=O)c1ccc(Cl)cc1", "cytotoxicity call": "active"}
{"smiles": "Cc1cn2c3c(=O)n(C)c(=O)n(C)c3nc2n1CCN1CCOCC1", "cytotoxicity call": "inactive"}
{"smiles": "C[C@@H]1CCCCO[C@@H](CN(C)C(=O)c2ccccc2)[C@H](C)CN([C@H](C)CO)C(=O)c2cc(NC(=O)Nc3ccc(C(F)(F)F)cc3)ccc2O1", "cytotoxicity call": "inactive"}
{"smiles": "Cc1ccc(S(=O)(=O)Nc2ccc3c(c2)C(=O)N([C@@H](C)CO)C[C@H](C)[C@@H](CN(C)S(C)(=O)=O)OCCCC[C@@H](C)O3)cc1", "cytotoxicity call": "inactive"}
{"smiles": "Cc1ccc(S(=O)(=O)Nc2ccc3c(c2)C(=O)N([C@@H](C)CO)C[C@@H](C)[C@H](CN(C)C(=O)Nc2ccc4c(c2)OCO4)OCCCC[C@@H](C)O3)cc1", "cytotoxicity call": "inactive"}
{"smiles": "Cc1noc(C)c1NC(=O)Nc1ccc2c(c1)C(=O)N([C@@H](C)CO)C[C@H](C)[C@@H](CN(C)S(C)(=O)=O)O2", "cytotoxicity call": "inactive"}
{"smiles": "C[C@@H]1CN([C@H](C)CO)C(=O)Cc2cc(NC(=O)Nc3ccccc3)ccc2O[C@@H]1CN(C)S(=O)(=O)c1cn(C)cn1", "cytotoxicity call": "inactive"}
{"smiles": "C[C@@H]1CN([C@@H](C)CO)S(=O)(=O)c2ccc(C#CCN(C)C)cc2O[C@H]1CN(C)Cc1ccc(F)cc1", "cytotoxicity call": "inactive"}
{"smiles": "O=C(C[C@@H]1CC[C@H]2[C@@H](COC[C@@H](O)CN2C(=O)Nc2ccc(Cl)cc2)O1)NC1Cc2ccccc2C1", "cytotoxicity call": "inactive"}
{"smiles": "C[C@@H]1CN([C@H](C)CN(C)C)C(=O)c2cc(NC(=O)Cc3cn(C)c4ccccc34)ccc2O[C@H]1CN(C)S(=O)(=O)c1ccc(Cl)cc1", "cytotoxicity call": "active"}
{"smiles": "C[C@@H]1CN([C@@H](C)CO)C(=O)c2cc(NS(=O)(=O)c3cn(C)cn3)ccc2O[C@@H](C)CCCCO[C@H]1CN(C)C(=O)CCCN(C)C", "cytotoxicity call": "inactive"}
{"smiles": "O=C(NCCN1CCOCC1)[C@@H]1c2ccccc2C(=O)N(C2Cc3ccccc3C2)[C@H]1c1ccc(CO)cc1", "cytotoxicity call": "inactive"}
{"smiles": "Cn1nc(C(=O)O)c2ccccc2c1=O", "cytotoxicity call": "inactive"}
{"smiles": "Cc1ccc(S(=O)(=O)Nc2ccc3c(c2)CC(=O)N([C@H](C)CO)C[C@H](C)[C@@H](CN(C)Cc2ccc(-c4ccccc4)cc2)O3)cc1", "cytotoxicity call": "active"}
{"smiles": "C[C@@H]1CN([C@@H](C)CO)C(=O)c2cc(NC(=O)C3CCCCC3)ccc2O[C@@H](C)CCCCO[C@H]1CN(C)Cc1ccc(C(F)(F)F)cc1", "cytotoxicity call": "active"}
{"smiles": "COCCOC(=O)N1C(=O)[C@@]2(c3ccccc31)[C@H](C(=O)Nc1nc3ccccc3s1)[C@H]1C(=O)O[C@H](c3ccccc3)[C@H](c3ccccc3)N1[C@@H]2c1ccccc1OCCO", "cytotoxicity call": "inactive"}
{"smiles": "C[C@@H]1CN([C@H](C)CO)C(=O)c2cc(NC(=O)CCC(F)(F)F)ccc2O[C@@H]1CN(C)C(=O)Nc1ccc(C(F)(F)F)cc1", "cytotoxicity call": "inactive"}
{"smiles": "COCC(=O)N(C)C[C@H]1Oc2cc(C#CCN(C)C)ccc2S(=O)(=O)N([C@@H](C)CO)C[C@@H]1C", "cytotoxicity call": "inactive"}
{"smiles": "C[C@@H]1CN([C@H](C)CO)C(=O)c2cc(NC(=O)Cc3ccccc3)ccc2O[C@@H](C)CCCCO[C@H]1CN(C)S(=O)(=O)c1ccc(Cl)cc1", "cytotoxicity call": "inactive"}
{"smiles": "O=C(C[C@@H]1CC[C@@H]2[C@H](COC[C@@H](O)CN2C(=O)Nc2ccc(Cl)cc2)O1)NCCc1ccncc1", "cytotoxicity call": "inactive"}
{"smiles": "C[C@@H]1CCCCO[C@@H](CN(C)S(=O)(=O)c2cccs2)[C@H](C)CN([C@H](C)CO)C(=O)c2cc(NS(=O)(=O)c3cn(C)cn3)ccc2O1", "cytotoxicity call": "inactive"}
{"smiles": "C[C@H]1CN([C@@H](C)CO)S(=O)(=O)c2ccc(C#Cc3ccncc3)cc2O[C@H]1CN(C)C(=O)C1CCC1", "cytotoxicity call": "inactive"}
{"smiles": "C=C1C(=O)OC2CC3(C)CCCC(C)C3=CC12", "note": "(configuration not stated)", "cytotoxicity call": "active"}
{"smiles": "C[C@H](CO)N1C[C@H](C)[C@@H](CN(C)C(=O)Nc2ccc(F)cc2)Oc2c(NS(C)(=O)=O)cccc2C1=O", "cytotoxicity call": "inactive"}
{"smiles": "C[C@@H]1CCCCO[C@@H](CN(C)Cc2ccc(C(=O)Nc3ccccc3N)cc2)[C@H](C)CN([C@H](C)CO)C(=O)c2cc(N(C)C)ccc2O1", "cytotoxicity call": "active"}
{"smiles": "O=C(Cn1ccc([N+](=O)[O-])n1)N1CCOCC1", "cytotoxicity call": "inactive"}
{"smiles": "C[C@H]1CCCCO[C@@H](CN(C)Cc2ccc(C(F)(F)F)cc2)[C@@H](C)CN([C@@H](C)CO)C(=O)c2cc(NC(=O)Nc3ccc(F)cc3)ccc2O1", "cytotoxicity call": "active"}
{"smiles": "C[C@@H]1CCCCO[C@H](CN(C)C(=O)Nc2ccc(F)cc2)[C@H](C)CN([C@H](C)CO)C(=O)c2cc(NS(=O)(=O)c3ccc(Cl)cc3)ccc2O1", "cytotoxicity call": "inactive"}
{"smiles": "CC(C)Oc1ccccc1OCc1cnnn1CC(=O)NS(=O)(=O)c1ccccc1OC(F)(F)F", "cytotoxicity call": "inactive"}
{"smiles": "CC(C)C[C@H](NC(=O)CNC(=O)c1cc(Cl)ccc1Cl)B1OC(=O)C[C@](CC(=O)O)(C(=O)O)O1", "cytotoxicity call": "active"}
{"smiles": "C[C@H]1CCCCO[C@H](CN(C)Cc2ccc(Cl)c(Cl)c2)[C@@H](C)CN([C@@H](C)CO)C(=O)c2cc(NS(C)(=O)=O)ccc2O1", "cytotoxicity call": "inactive"}
{"smiles": "C[C@H]1CN([C@@H](C)CO)C(=O)Cc2cc(NC(=O)Cn3cnnn3)ccc2O[C@H]1CN(C)C(=O)Nc1ccc(C(F)(F)F)cc1", "cytotoxicity call": "inactive"}
{"smiles": "Cc1noc(C)c1S(=O)(=O)Nc1ccc2c(c1)C(=O)N([C@H](C)CO)C[C@H](C)[C@H](CN(C)C(=O)Nc1ccc(C(F)(F)F)cc1)OCCCC[C@@H](C)O2", "cytotoxicity call": "inactive"}
{"smiles": "C[C@H]1CN([C@@H](C)CO)C(=O)c2cc(C3=CCCC3)cnc2O[C@@H]1CN(C)C(=O)Nc1ccc(C(F)(F)F)cc1", "cytotoxicity call": "inactive"}
{"smiles": "COc1ccc(C(C)=O)c(O)c1", "cytotoxicity call": "inactive"}
{"smiles": "CS(=O)(=O)N1CCCn2c(nc(CNC(=O)CC3CC3)cc2=O)C1", "cytotoxicity call": "inactive"}
{"smiles": "C[C@@H]1CCCCO[C@@H](CN(C)S(=O)(=O)c2cn(C)cn2)[C@H](C)CN([C@@H](C)CO)C(=O)c2cc(N(C)C)ccc2O1", "cytotoxicity call": "inactive"}
{"smiles": "O=C(O)c1csc2ccccc12", "cytotoxicity call": "inactive"}
{"smiles": "C[C@@H]1CN([C@@H](C)CO)C(=O)c2cc(NC(=O)Nc3ccc(F)cc3)ccc2O[C@H]1CN(C)S(C)(=O)=O", "cytotoxicity call": "inactive"}
{"smiles": "Cc1ccc(S(=O)(=O)Nc2ccc3c(c2)C(=O)N([C@@H](C)CO)C[C@H](C)[C@H](CN(C)Cc2ccncc2)OCCCC[C@H](C)O3)cc1", "cytotoxicity call": "inactive"}
{"smiles": "O=C(O)C[C@@H]1C=C[C@H](NC(=O)c2ccncc2)[C@@H](CO)O1", "cytotoxicity call": "inactive"}
{"smiles": "C[C@H]1CN([C@@H](C)CO)C(=O)c2cccc(NC(=O)CCCCCC(=O)Nc3ccccc3N)c2O[C@@H]1CN(C)Cc1ccc(-c2ccccc2)cc1", "cytotoxicity call": "inactive"}
{"smiles": "CC(C)NC(=O)N(C)C[C@@H]1Oc2ccc(NC(=O)CCC(F)(F)F)cc2C(=O)N([C@H](C)CO)C[C@H]1C", "cytotoxicity call": "inactive"}
{"smiles": "CS(=O)(=O)N1CC[C@]2(COCc3cnc(N4CCOCC4)nc32)C1", "cytotoxicity call": "inactive"}
{"smiles": "C[C@@H]1CCCCO[C@H](CN(C)C(=O)Nc2cccc3ccccc23)[C@H](C)CN([C@H](C)CO)C(=O)c2cc(NS(=O)(=O)c3cn(C)cn3)ccc2O1", "cytotoxicity call": "active"}
{"smiles": "COc1ccc(NC(=O)Nc2ccc3c(c2)C(=O)N([C@@H](C)CO)C[C@H](C)[C@H](CN(C)S(=O)(=O)c2ccc(C)cc2)OCCCC[C@H](C)O3)cc1", "cytotoxicity call": "active"}
{"smiles": "C[C@@H]1CCCCO[C@H](CN(C)Cc2ccccc2)[C@@H](C)CN([C@@H](C)CO)C(=O)c2cc(NC(=O)Nc3ccc(C(F)(F)F)cc3)ccc2O1", "cytotoxicity call": "active"}
{"smiles": "C[N+](C)(C)C[C@@H](O)CC(=O)O", "cytotoxicity call": "inactive"}
{"smiles": "C[C@H]1CN([C@@H](C)CO)S(=O)(=O)c2ccc(C#Cc3ccncc3)cc2O[C@H]1CN(C)S(=O)(=O)c1ccc(F)cc1", "cytotoxicity call": "active"}
{"smiles": "O=c1ccc(=O)n(CCO)[nH]1", "cytotoxicity call": "inactive"}
{"smiles": "CCc1nc2ccc(C(=O)NCCOc3ccc(OC)cc3)cn2c1N(CC)Cc1cccc(Br)c1", "cytotoxicity call": "inactive"}
{"smiles": "C[C@@H]1CN([C@H](C)CO)C(=O)c2cc(NC(=O)NC3CCCCC3)ccc2O[C@@H](C)CCCCO[C@H]1CN(C)C(=O)Nc1ccc(F)cc1", "cytotoxicity call": "inactive"}
{"smiles": "COc1ccc2c3c([nH]c2c1)[C@@H](CO)N(C[C@]13CN(CCc2ccccc2)C1)C(=O)CN1CCOCC1", "cytotoxicity call": "inactive"}
{"smiles": "C[C@@H]1CCCCO[C@H](CN(C)CC2CCCCC2)[C@@H](C)CN([C@H](C)CO)C(=O)c2cc(NC(=O)Cc3ccccc3)ccc2O1", "cytotoxicity call": "inactive"}
